High-throughput results (PubChem BioAssay)
MITF inh – MITF inhibitors, primary screen, biochemical, AlphaScreen, human. Microphthalmia-associated transcription factor (Homo sapiens), O75030. AlphaScreen MITF homodimerization, bead proximity signal. inhibition, % at 2.6 µM. 0.91% of 650,000 active; in the data active means inhibition above about 50%
Target sequence (O75030 whole entry, looked up): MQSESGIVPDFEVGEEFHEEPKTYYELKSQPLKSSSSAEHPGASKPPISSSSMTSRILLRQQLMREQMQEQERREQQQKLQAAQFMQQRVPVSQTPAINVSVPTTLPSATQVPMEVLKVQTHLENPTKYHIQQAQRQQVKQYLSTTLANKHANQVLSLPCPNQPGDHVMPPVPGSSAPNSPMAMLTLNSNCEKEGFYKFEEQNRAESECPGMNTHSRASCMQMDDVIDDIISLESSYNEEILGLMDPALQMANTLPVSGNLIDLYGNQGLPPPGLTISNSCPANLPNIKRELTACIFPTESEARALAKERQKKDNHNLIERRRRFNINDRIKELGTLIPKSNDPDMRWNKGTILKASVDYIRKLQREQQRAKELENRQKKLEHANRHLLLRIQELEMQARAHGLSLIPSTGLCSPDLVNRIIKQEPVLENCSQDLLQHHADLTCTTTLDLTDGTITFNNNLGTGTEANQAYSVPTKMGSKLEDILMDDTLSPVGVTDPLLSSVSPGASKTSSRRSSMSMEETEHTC
GPR151 activ – activators of human GPR151, primary screen, cell-based, PathHunter beta-arrestin, luminescence; G-protein coupled receptor 151 (Homo sapiens), Q8TDV0; AID 1508602, 2020; PathHunter beta-arrestin GPR151 cells; 1% of 650,000 active; activation, % at 11.2 µM; in the data active means activation above about 4.9%
FBW7 act – FBW7 E3 ligase activators, primary screen, biochemical, AlphaScreen, human. normalized activity (activation), % at 26.1 µM. AlphaScreen FBW7–phospho-cyclin E peptide binding, activator screen. 0.13% of 650,000 active. F-box/WD repeat-containing protein 7 (Homo sapiens), Q969H0; in the data active means normalized activity above about 1.9%;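 further: purified mutant Fbw7 with reduced substrate affinity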
TEAD-YAP block – TEAD-YAP interaction inhibition, primary screen, TEAD-YAP interaction inhibitor project, luminescence, HEK-TIYL cells | TEAD-Gal4/YAP UAS-luciferase luminescence | inhibition, % at 9.12 µM | 1.4% of 640,000 active | AID 1259422, 2018; in the data active means inhibition above about 32%
Hits are given with their value; - = inactive. In the library only some 3.5% were active in any assay of this set; here they are far more common.

SMILES	MITF inh	GPR151 activ	FBW7 act	TEAD-YAP block
CCOC(=O)N1CCN(C(=O)C2CCN(Cc3ccc(CC)cc3)CC2)CC1	-	-	-	-
CCN1/C(=C/c2ccc3cc(NC(C)=O)ccc3[n+]2CC)Sc2ccccc21	-	-	-	52.4
CCn1c(-c2ccc(F)cc2)csc1=Nc1cc(OC)c(Cl)cc1OC	-	-	-	33
CC(=O)NC(=S)Nc1sc2c(c1C#N)CCCCC2	-	-	-	66
O=C(CSc1nc2ccccc2n1S(=O)(=O)c1ccccc1)NCCc1ccccc1	-	-	-	-
CCCOc1ccccc1-c1cc(C(=O)N/N=C\c2cccnc2)[nH]n1	-	-	-	-
Cc1cc(/C=N\Nc2ccc([N+](=O)[O-])cn2)c(C)n1-c1ccccc1F	-	-	-	-
CC1=NN(C(N)=S)C(=O)C1N=Nc1ccccc1O (stereo not given)	58	-	-	-
Cc1ccc(C(=O)NNC(=O)COc2cc(C(C)C)ccc2C)cc1	-	-	-	-
Cc1ccnc(SCc2cn3cccnc3n2)n1	-	-	-	-
CCN(Cc1ccccc1)S(=O)(=O)c1cc(C(=O)Nc2ccc(C)c(F)c2)ccc1F	-	-	-	57
C/C(=N\NC(=O)c1cc(-c2c(C)nn(-c3ccccc3)c2C)n[nH]1)c1ccccc1O	-	-	-	43.8
COc1cc(C(=O)N/C(=C/c2ccc(F)cc2)C(=O)NC(C)C(=O)O)cc(OC)c1OC (stereo not given)	-	-	-	-
COCCCn1c(CCC(=O)O)ccc1-c1ccc(OC)cc1	-	-	-	-
Cc1onc(-c2ccccc2)c1C(=O)Nc1sc2c(c1C#N)CCCC2	-	-	-	32
O=C(CCc1nc2ccccc2s1)c1ccccc1	-	-	2.0	-
Cc1cc(Nc2nc3ccccc3[nH]c2=O)n(-c2ccc([N+](=O)[O-])cc2)n1	-	-	-	59
COc1ccc(C(C)C)cc1-c1cnn2ccc(NCc3cccnc3)nc12	-	-	-	-
Clc1cccc(-c2csc(N3CCOCC3)n2)c1	-	-	-	-
O=C(CSc1nc2[nH]ncc2c(=O)n1-c1ccccc1)Nc1ccc(F)c(F)c1	-	-	-	61
N#Cc1cc(Oc2nc3ccccc3s2)c(N2CCOCC2)cc1C#N	-	-	-	-
Oc1ccc(CCNc2nc(Nc3ccc4ncccc4c3)nc3c2ncn3-c2ccsc2)cc1	-	-	-	56
O=C(Nc1nnc(C23CC4CC(CC(C4)C2)C3)s1)c1ccco1	-	-	1.9	-
COc1ccc(CCNc2nc(-c3ccc(N4CCOCC4)nc3)nc3c2ncn3-c2ccsc2)cc1	-	-	-	-
CCN(c1ccccc1)S(=O)(=O)c1ccc(C(=O)Nc2ccc(C(C)=O)cc2)cc1	-	-	2.3	-
SMILES	MITF inh	GPR151 activ	FBW7 act	TEAD-YAP block
O=C(CSc1nnc2c(n1)[nH]c1ccccc12)Nc1ccc(Br)cc1	-	-	-	-
CCn1c(=N)n(CC(=O)c2ccc(Br)cc2)c2ccccc21	-	-	3.4	-
CCOc1ccc(CCNC(=O)Cn2ncc3c2-c2ccccc2OC3)cc1OCC	-	-	-	-
COC(=O)c1c(C)oc2ccc(NS(=O)(=O)c3cc(C)ccc3C)cc12	-	-	-	-
O=C(Oc1ccc(/C=C/c2ccncc2)cc1)c1ccco1	-	-	-	35
O=C(Nc1ccccc1F)C1CCCO1 (stereo not given)	-	-	-	-
Cc1cc(Nc2ccc(Cl)cc2)nc(N)n1	-	-	-	-
COc1ccc(-c2nnc3n2N=C(c2ccc(C)cc2)CS3)cc1	-	-	-	52
Cc1ccc(CNC(=O)CCCCCn2c(SCc3cc(C)ccc3C)nc3ccsc3c2=O)cc1	-	-	-	-
Cc1cc(Br)ccc1OCC(=O)Nc1cccc([N+](=O)[O-])c1	-	-	-	-
CCc1cccc(C)c1NC(=O)COc1cccc(NC(C)=O)c1	-	-	-	-
CCc1ccc(Nc2nnc(-c3cc4ccc(O)cc4oc3=O)s2)cc1	-	-	-	34.3
Cc1cc(C)c(S(=O)(=O)Nc2ccc3c(c2)N(C(=O)C(C)C)CCC3)cc1C	-	-	-	46
Cc1cc(C)nc(/N=C(\N)Nc2ccc(C(C)C)cc2)n1	-	-	-	35.5
CCN1CCN(Cc2ccc(NC(=O)Nc3ccccc3)cc2)CC1	-	-	-	52
CCCc1ccc(-c2ccc(F)c(N3C(=O)c4cccc(F)c4C3=O)c2)nc1	-	-	-	62
N#Cc1cc(-c2ccnc(Nc3ccc(-n4cnc(N5CCC(O)CC5)n4)cc3)n2)ccc1N1CCC(O)CC1	-	-	-	50
O=C1N=C(N2CCCC2)S/C1=C/c1ccc(O)cc1	-	-	-	-
c1ccc(-n2cnc3c(NC4CC4)nc(Nc4cccnc4)nc32)cc1	-	-	-	42
COCCCNC(=O)/C(C#N)=C/c1cc(C)n(-c2sc3c(c2C#N)CCCC3)c1C	-	-	-	59
COc1cc(-c2nc(Nc3ccc(C)cc3)c3ccccc3n2)cc(OC)c1OC	-	-	-	55
CCc1nnc2n1N=C(c1ccc(OC)c(OC)c1)CS2	-	-	-	-
OCc1ccccc1-c1cnc2c(NCCc3ccncc3)nccn12	-	-	-	-
CCN1C(=O)N(CC)C(NNC(N)=S)C1NNC(N)=S (stereo not given)	-	-	-	90
CCNc1nc(NCC)n2c(SCC(=O)Nc3cc(=O)n(C)c(=O)n3C)nnc2n1	73	-	-	-
SMILES	MITF inh	GPR151 activ	FBW7 act	TEAD-YAP block
CNC1=C(N2CCCCC2)C(=O)c2ccccc2C1=O	-	-	-	94.3
c1ccc(-c2ccc(N3CCCCCC3)nn2)cc1	-	-	-	93
CCOC(=O)C1=C(C)N=c2s/c(=C\c3ccc(-c4cccc(C(=O)OCC)c4)o3)c(=O)n2C1c1ccc(C(C)C)cc1 (stereo not given)	-	-	-	-
Cc1ccccc1CN1C(=O)CSc2ccc(C(=O)N3CCOCC3)cc21	-	-	-	-
Cc1ccc(S(=O)(=O)/N=C2/C=C(Sc3ncn[nH]3)C(=O)c3ccccc32)cc1	-	-	-	98.1
Cc1ccccc1NC(=O)/C(Cl)=C(\Cl)S(=O)(=O)C(C)C	-	-	-	52
COc1ccc(-c2cnnc(NCCCn3ccnc3)n2)cc1	-	-	-	32.3
CCOc1ccc(N2C(=O)CN=C2Nc2cc(C)cc(C)c2)cc1	-	-	-	-
COc1cc(/C=C2/C=C(c3ccc(C)cc3)OC2=O)ccc1C	-	-	-	32
CC(Sc1nnc(-c2cccnc2)n1-c1ccccc1C(C)C)C(=O)NC(N)=O (stereo not given)	-	-	-	-
CC[n+]1ccc(/C=C/c2ccc(N(C)C)cc2)cc1	-	-	-	82
O=S(=O)(Nc1cccc(N2CCC(NCCn3ccnc3)CC2)c1)c1ccc(F)cc1	-	-	-	-
Cc1cccc(-c2cc(C(=O)Nc3nc(-c4ccccc4)c(C)s3)c3ccccc3n2)c1	-	-	-	-
COC(=O)c1ccc(NC(=O)COc2cc(C)cc(C)c2)cc1	-	-	-	-
